The text below walks through data of PubChem BioAssay (NCI).

Test systems include NCI-H23 lung; NCI-H226 lung; NCI-H322M lung; HOP-62 NSCLC; NCI-H460 lung; HOP-92 NSCLC; NCI-H522 lung; A549/ATCC NSCLC; 786-0 renal; COLO 205 colon; DU-145 prostate; K-562 leukemia; MALME-3M melanoma; MDA-MB-231 breast; RXF 393 renal; SF-268 CNS; SF-295 CNS; SF-539 CNS; UACC-257 melanoma; M14 melanoma.
Common to all, as to assay: NCI-60 one-dose screen, 48 h (100 = growth as untreated, 0 = no growth, -100 = all killed)
Holding throughout (settings): 10 µM unless noted

SMILES strings stand for the structures. This is part of a sample that, as a whole, favours compounds with a hit. Of some 83,000 tested, about 20% had one in any assay.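 Results are percent growth after 48 hours of single-concentration exposure. 100 means growth as in untreated cells, lower positive values show inhibition; negative values down to -100 show cell death.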 A number with no mark means an inactive call. Active and inactive are the calls of the source. Rule for the calls: active = growth percent below 10; inactive = the rest.

In the case of `Fc1ccc(NCc2nnc(-c3ccc(Cl)cc3)o2)cc1`, the growth in the experiment on NCI-H23 lung was 70.1%; in the experiment with NCI-H226 lung it was 71.8%; in the experiment on NCI-H322M lung it was 82.5%; in the experiment with HOP-62 NSCLC it was 84.6%; in the experiment with NCI-H460 lung, 83.7%; in the experiment on HOP-92 NSCLC, 67%. The growth in the experiment on NCI-H522 lung was 56.5%; with A549/ATCC NSCLC, 66.1%; with 786-0 renal, 87.8%; in the experiment on COLO 205 colon, 90%; with DU-145 prostate it was 95.5%; with K-562 leukemia it was 53.8%. Besides, the growth is 93.8% in the experiment on MALME-3M melanoma; 55.6% in the experiment with MDA-MB-231 breast; 84.8% with RXF 393 renal; 77.9% with SF-268 CNS; 77.9% in the experiment with SF-295 CNS; 90.6% in the experiment with SF-539 CNS. For the same compound, the growth in the experiment with UACC-257 melanoma was 68.4%; in the experiment on M14 melanoma, 77.9%.

For the compound `Brc1cnc2[nH]cc(-c3nnc(-c4ccccc4)o3)c2c1`, the growth was 78.5% in the experiment on NCI-H23 lung; 66.4% with NCI-H226 lung; 77.5% in the experiment on NCI-H322M lung; 85.2% in the experiment on HOP-62 NSCLC; 80.9% with NCI-H460 lung; 74.7% in the experiment with HOP-92 NSCLC. Moreover, the growth is 76.7% in the experiment with NCI-H522 lung; 81.2% in the experiment with A549/ATCC NSCLC; 73.6% in the experiment with 786-0 renal; 82.9% with COLO 205 colon; 57.9% with DU-145 prostate; 73.3% in the experiment with K-562 leukemia. The growth in the experiment on MALME-3M melanoma is 78.9%; with MDA-MB-231 breast it was 63%; in the experiment on RXF 393 renal it was 26.8%; in the experiment on SF-268 CNS it was 81.2%; in the experiment with SF-295 CNS it was 85.8%; in the experiment on SF-539 CNS it was 89.6%. For the same compound, the growth in the experiment with UACC-257 melanoma was 112%; in the experiment on M14 melanoma, 76.6%.

On to `CCCCn1c(-c2ccc(O)cc2)cn2c3c(=O)[nH]c(=O)n(C)c3nc12`, for which the growth with NCI-H23 lung was 82.2%; with NCI-H226 lung, 85%; in the experiment on NCI-H322M lung, 119%; in the experiment with HOP-62 NSCLC it was 82%; in the experiment on NCI-H460 lung it was 68.6%; with HOP-92 NSCLC it was 43.1%. For the same compound, the growth with NCI-H522 lung is 30.9%; in the experiment with A549/ATCC NSCLC it was 75%; in the experiment with 786-0 renal, 88.8%; in the experiment with COLO 205 colon, 89.9%; in the experiment on DU-145 prostate, 101%; in the experiment with K-562 leukemia, 34.3%. Besides, the growth in the experiment with MALME-3M melanoma was 90.7%; in the experiment with MDA-MB-231 breast, 66.5%; with RXF 393 renal, 74.9%; with SF-268 CNS it was 86.3%; in the experiment on SF-295 CNS, 78.1%; with SF-539 CNS it was 74.9%. In addition, the growth with UACC-257 melanoma was 79.1%; in the experiment on M14 melanoma it was 54.1%.

For the compound `Cc1cc2nc3c4cc(Cl)ccc4n(CCN(C)C)c3nc2cc1C`, the growth is 10.7% in the experiment with NCI-H23 lung; 10.4% in the experiment with NCI-H226 lung; 9.53% (active) with NCI-H322M lung; 22.1% with HOP-62 NSCLC; 1.36% (active) with NCI-H460 lung; 25.8% in the experiment with HOP-92 NSCLC. Also, the growth in the experiment on NCI-H522 lung was 19.7%; in the experiment with A549/ATCC NSCLC it was 3.82% (active); with 786-0 renal, 14.3%; in the experiment on COLO 205 colon, -49.6% (active); in the experiment on DU-145 prostate it was 15.3%; with K-562 leukemia, 3.43% (active). The growth in the experiment on MALME-3M melanoma is -45.5% (active); in the experiment with MDA-MB-231 breast, 7.77% (active); in the experiment with RXF 393 renal it was -0.246% (active); in the experiment with SF-268 CNS it was 33.3%; in the experiment on SF-295 CNS it was 11.4%; in the experiment on SF-539 CNS, 14.1%. The growth was 38.7% with UACC-257 melanoma and -45.7% (active) in the experiment with M14 melanoma.

For the compound `N#C/C(=C\c1ccc(-c2ccc(F)cc2)o1)c1nc(-c2ccco2)cs1`, the growth in the experiment with NCI-H23 lung is 93.6%; with NCI-H226 lung it was 84%; in the experiment with NCI-H322M lung it was 93%; with HOP-62 NSCLC it was 96.7%; in the experiment on NCI-H460 lung, 91.2%; in the experiment with HOP-92 NSCLC, 93.9%. Also, the growth was 98.1% with NCI-H522 lung; 103% with A549/ATCC NSCLC; 109% in the experiment with 786-0 renal; 108% in the experiment with COLO 205 colon; 104% in the experiment on DU-145 prostate; 95.9% with K-562 leukemia. Besides, the growth with MALME-3M melanoma is 98.1%; in the experiment on MDA-MB-231 breast it was 88.7%; in the experiment on RXF 393 renal it was 116%; with SF-268 CNS, 106%; with SF-295 CNS, 102%; in the experiment on SF-539 CNS, 98.7%. In addition, the growth in the experiment with UACC-257 melanoma was 106%; with M14 melanoma it was 102%.

For `Cc1cccc(C)c1NC(=O)CSC(=S)N1CCN(CCOCCO)CC1`, the growth in the experiment with NCI-H23 lung is 100%; in the experiment on NCI-H226 lung, 117%; in the experiment on NCI-H322M lung, 85.8%; with HOP-62 NSCLC, 105%; in the experiment with NCI-H460 lung it was 114%; with HOP-92 NSCLC, 110%. Further, the growth in the experiment with NCI-H522 lung was 90%; with A549/ATCC NSCLC it was 101%; with 786-0 renal it was 96.4%; with COLO 205 colon, 113%; in the experiment with DU-145 prostate, 101%; in the experiment on K-562 leukemia, 96%. Moreover, the growth in the experiment with MALME-3M melanoma is 87.3%; in the experiment on MDA-MB-231 breast, 116%; with RXF 393 renal, 125%; in the experiment with SF-268 CNS it was 93.9%; with SF-295 CNS it was 95.9%; in the experiment on SF-539 CNS, 94.3%. The growth with UACC-257 melanoma is 112%; in the experiment on M14 melanoma, 100%.

Turning to `O=C1C(=O)c2ccccc2C(O)=C1CCCc1ccc(C2CCCCC2)cc1`, the growth with NCI-H23 lung is 36.9%; in the experiment on NCI-H226 lung it was 47.1%; with NCI-H322M lung, 81.3%; in the experiment with HOP-62 NSCLC it was 44%; in the experiment on NCI-H460 lung, 7.15% (active); in the experiment on HOP-92 NSCLC, 40.7%. Besides, the growth is 54.7% with NCI-H522 lung; 21.1% with A549/ATCC NSCLC; 30.8% in the experiment on 786-0 renal; 42.6% in the experiment with COLO 205 colon; 39.2% in the experiment with DU-145 prostate; 32.8% with K-562 leukemia. In addition, the growth is 87.9% with MALME-3M melanoma; 52.1% in the experiment on MDA-MB-231 breast; 67.2% in the experiment with RXF 393 renal; 38.1% with SF-268 CNS; 39.7% in the experiment on SF-295 CNS; 29.2% in the experiment with SF-539 CNS. Besides, the values for the growth in the experiment with UACC-257 melanoma and in the experiment on M14 melanoma were 34.9% and 56.3%, respectively.

`N#CC1=C(N)Oc2ccc3ccccc3c2C1c1ccccc1` (stereo not given): the growth in the experiment with NCI-H23 lung is 43.9%; in the experiment on NCI-H226 lung it was 51.6%; in the experiment with NCI-H322M lung, 62.1%; in the experiment with HOP-62 NSCLC, 39.7%; with NCI-H460 lung, 21.7%; in the experiment on HOP-92 NSCLC, 62.6%. For the same compound, the growth in the experiment with NCI-H522 lung was 34.7%; with A549/ATCC NSCLC, 51%; in the experiment on 786-0 renal it was 35.5%; with COLO 205 colon it was 32.6%; with DU-145 prostate it was 51.2%; in the experiment on K-562 leukemia, 14.9%. Also, the growth with MALME-3M melanoma was 42.3%; with MDA-MB-231 breast, 47%; with RXF 393 renal it was 23.3%; with SF-268 CNS it was 52.2%; in the experiment on SF-295 CNS, 4.96% (active); with SF-539 CNS it was 11.4%. Further, the growth with UACC-257 melanoma is 61.7%; with M14 melanoma, 13.6%.
